High-throughput results deposited in PubChem by several laboratories.
Rows were chosen to be rich in hits. Some 2.6% of all compounds tested hit in one or more screens of this group.
AI-2 QS modul: Vibrio harveyi AI-2 quorum sensing modulation | Vibrio harveyi JMH597 AI-2 luminescence/OD600 ratio, 9 h; hits give low values; strain lacks LuxN and CqsS sensors; 0 = neutral-control median | activity change, % at 7.5 µM | 300,000 tested, 0.4% active | AID 2094; in the data active = activity change below about -75%, passing the limit was not always enough; inconclusive = no clear call, values can overlap the other calls;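 note: luminescence divided by OD600 gain over 9 h not by final OD600 alone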
eIF4H inh: inhibitors of RNA binding by human eIF4H; AID 2012; inhibition, % at 35 µM; eIF4H fluorescence polarization binding assay; 290,000 tested, 0.94% active;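 note: calls also rest on retests at 20 µM and on dose response follow-up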
MLLE-PAM2 inh: blocks PAM2 peptide binding to the PABP1 MLLE domain. P11940. 360,000 tested, 0.36% active. inhibition, % at 20 µM. GST-MLLE / FITC-PAM2 fluorescence polarization; in the data active = inhibition above about 35%, passing the limit was not always enough
ABCB6 inh 2: blocks the human ABCB6 transporter; Q9NP58; K562-ABCB6 porphyrin accumulation, flow cytometry, 1 h; hits give low values; fluorescence ratio to DMSO, % at 10 µM; 360,000 tested, 0.19% active;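 active = fluorescence ratio to DMSO below 75%, the collection mean minus 3 SD; inconclusive = too few cells collected in the well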;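 note: signal is porphyrin accumulated inside mitochondria; lower ratio means ABCB6 inhibition with less porphyrin fluorescence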
PABP FP inh: PABP-poly(A) binding inhibition; PABP-poly(A) RNA binding, fluorescence polarization; AID 2014; calls only at 35 µM; 290,000 tested, 1% active;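 note: calls also rest on retests at 20 µM and on dose response follow-up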
PHOSPHO1 block: inhibitors of human PHOSPHO1 phosphatase | Q8TCT1 | recombinant PHOSPHO1, absorbance phosphatase assay | inhibition, % at 13.3 µM | 290,000 tested, 1.1% active | AID 1565; in the data active = inhibition above about 60%
Target sequence (Q8TCT1 whole entry, looked up): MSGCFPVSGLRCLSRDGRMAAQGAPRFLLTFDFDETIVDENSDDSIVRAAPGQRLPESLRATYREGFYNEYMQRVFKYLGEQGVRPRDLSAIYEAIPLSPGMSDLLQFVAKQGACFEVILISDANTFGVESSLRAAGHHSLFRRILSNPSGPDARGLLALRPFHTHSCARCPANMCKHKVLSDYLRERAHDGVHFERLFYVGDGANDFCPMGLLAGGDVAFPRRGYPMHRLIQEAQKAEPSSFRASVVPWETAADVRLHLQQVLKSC
Large screens that a line does not name were inactive. Unless noted, the rule behind the calls is not given here.

CCc1nc2c(OCCC3CCCCC3)cccn2c1N(C)C(=O)c1ccccc1F	none (no result: AI-2 QS modul, eIF4H inh, PABP FP inh, PHOSPHO1 block)
COc1ccccc1NS(=O)(=O)c1ccc(O)c(NC(=S)NCC2CCCO2)c1 (centres undefined)	MLLE-PAM2 inh 40
CC1(C(=O)NCc2ccc3c(c2)OCO3)CCN1Cc1csc2ccccc12 (centres undefined)	none (no result: AI-2 QS modul, eIF4H inh, PABP FP inh, PHOSPHO1 block)
O=C(Nc1ccccc1Cl)c1cc(C2CCCN(C(=O)c3cccc(O)c3)C2)on1 (centres undefined)	none (no result: AI-2 QS modul, eIF4H inh, PABP FP inh, PHOSPHO1 block)
O=C(NCc1ccc(F)cc1)c1nc(-c2cccs2)no1	AI-2 QS modul -76
COC(=O)[C@]12CCCCC=C1N(Cc1ccc(Cl)cc1Cl)C(=O)[C@H](CC(=O)NCc1cccs1)C2	none (no result: AI-2 QS modul, eIF4H inh, MLLE-PAM2 inh, PABP FP inh, PHOSPHO1 block)
c1ccc(-c2nnc(-c3ccccc3)nn2)cc1	none
CCOc1ccccc1NC(=S)NCc1ccccc1	none
COc1ccc(OCC(=O)Nc2nnc(S(=O)(=O)N3CCCCCC3)s2)cc1	none
Cc1nonc1OCCNCc1c(C(=O)N(C)C)nc2ccc(Cl)cn12	eIF4H inh 87, PABP FP inh active
O=C(NCCN1CCC(n2c(=O)[nH]c3ccccc32)CC1)c1ccc(F)c(F)c1	none (no result: AI-2 QS modul, eIF4H inh, MLLE-PAM2 inh, PABP FP inh, PHOSPHO1 block)
CC(CC(=O)NC1CCCC1)c1ccccc1 (centres undefined)	PABP FP inh active
CSc1nc(=S)c2[nH]c(=S)[nH]c2[nH]1	eIF4H inh 92, PABP FP inh active
O=C1/C(=C\c2ccco2)SC(=S)N1C1CCS(=O)(=O)C1 (centres undefined)	eIF4H inh 94, PABP FP inh active
COCCNC(=O)C1CCCN(C(=O)c2ccc(F)c(C)c2)CC1 (centres undefined)	none (no result: AI-2 QS modul, eIF4H inh, PABP FP inh, PHOSPHO1 block)
O=C(NCCc1ccccc1)C1Cc2c(-c3ccc4c(c3)OCO4)ccnc2O1 (centres undefined)	none (no result: AI-2 QS modul, eIF4H inh, PABP FP inh, PHOSPHO1 block)
CCOC(=O)C1(C)CCCCCN1C(=O)c1ccc(OC)cc1 (centres undefined)	none (no result: AI-2 QS modul, eIF4H inh, PABP FP inh, PHOSPHO1 block)
CCN(CC)c1nc2ccccc2nc1C(C#N)C(=O)NCCc1ccccc1 (centres undefined)	eIF4H inh 29
CC(=O)N1CCN(c2ccc(NC(=S)NC(=O)COc3ccc(C(C)(C)C)cc3)cc2)CC1	MLLE-PAM2 inh 43.8
COc1cccc2c(=O)c3c([nH]c12)OC(C)(C)C3	none (no result: eIF4H inh, PABP FP inh, PHOSPHO1 block)
N#CC1=C(N)Oc2cc3ccccc3cc2C1c1cccs1 (centres undefined)	eIF4H inh inconclusive, PABP FP inh inconclusive, PHOSPHO1 block 62
COc1ccc(-c2cnn3c4c(c(C)nc23)CCN4C(C)C)cc1OC	PHOSPHO1 block 62
O=C1CCCC(O)=C1Sc1ccccc1C(=O)O	eIF4H inh 86.8
COc1ccc(CC(=O)OCC(=O)Nc2cccc(Br)c2)cc1	AI-2 QS modul -76
CCCCCCCCN1C(=O)[C@H](CC(=O)N2CCOCC2)C[C@@]2(C(=O)OC)CCCCC=C12	none (no result: AI-2 QS modul, eIF4H inh, MLLE-PAM2 inh, PABP FP inh, PHOSPHO1 block)
O=C(Nc1cccc(N2C(=O)C=CC2=O)c1)c1cccs1	AI-2 QS modul inconclusive (no result: eIF4H inh, PABP FP inh, PHOSPHO1 block)
CC1=C(C(=O)N2CCOCC2)CC(CC(=O)NC2CCCC2)C(=O)N1Cc1ccccc1 (centres undefined)	none (no result: AI-2 QS modul, eIF4H inh, PABP FP inh, PHOSPHO1 block)
O=C(Nc1ccccc1)c1ccc(=O)n(Cc2ccc(F)c(F)c2)c1	PHOSPHO1 block 65
O=C(CSc1nn(-c2ccc(F)cc2)c(=S)s1)NC(=O)NCc1ccco1	PHOSPHO1 block 83
COc1ccc2nc(NC(=S)N(C)C)sc2c1	PHOSPHO1 block 94.6
NC(=O)COC(=O)c1cccc2c1-c1ccccc1C2=O	eIF4H inh inconclusive, PABP FP inh active
CCn1ccnc1CN(C)Cc1nc(-c2ccc(C(=O)OC)cc2)no1	PHOSPHO1 block 60.5
O=C(NCc1ccc(Cl)c(Cl)c1)c1cc(C2CCCCN2C(=O)CCc2ccccc2)on1 (centres undefined)	none (no result: AI-2 QS modul, eIF4H inh, PABP FP inh, PHOSPHO1 block)
CC(C)C[C@H]1CN(CCCC[C@H]2CNC(=O)C(=O)N2Cc2ccccc2)C(=O)C(=O)N1CCC1CCCCC1	none (no result: AI-2 QS modul, eIF4H inh, MLLE-PAM2 inh, PABP FP inh, PHOSPHO1 block)
CCOC(=O)C1(C)CCN1C(=O)c1cc(C)oc1C (centres undefined)	none (no result: AI-2 QS modul, eIF4H inh, PABP FP inh, PHOSPHO1 block)
CCCC(=O)N1CCC1(C)C(=O)NS(=O)(=O)c1cccs1 (centres undefined)	none (no result: AI-2 QS modul, eIF4H inh, PABP FP inh, PHOSPHO1 block)
CC(C)(C)c1n[nH]c(=S)n(/N=C/c2cccs2)c1=O	AI-2 QS modul -77
Nc1ncnc2oc(-c3ccco3)c(-c3ccco3)c12	eIF4H inh 104, PABP FP inh active
CCCc1ccc(Oc2cn[nH]c2-c2ccc(O)c(C)c2O)cc1	AI-2 QS modul -94
CCOC(=O)c1[nH]c2ccc(Br)cc2c1NC(=O)CCN1CCC(C)CC1	none
S=c1[nH]nc(-c2ccncc2)n1CC1CCCO1 (centres undefined)	none
O=C(Nc1nnc(-c2ccc(F)cc2)o1)c1cc(Cl)sc1Cl	none
CCn1c(-c2cc(Br)ccc2O)n[nH]c1=S	none (no result: eIF4H inh, PABP FP inh, PHOSPHO1 block)
CCc1nnc(NC(=O)c2cc(-c3ccncc3)nc3ccccc23)s1	none
CCC(=O)N1CCC(C)(C(=O)Nc2nccc3ccccc23)C1 (centres undefined)	none (no result: AI-2 QS modul, eIF4H inh, PABP FP inh, PHOSPHO1 block)
CC(=O)NC(CC(=O)NC1CCCCCC1)c1ccccc1 (centres undefined)	none
NC(CSC(c1ccccc1)(c1ccccc1)c1ccc2c(c1)OCO2)C(=O)O (centres undefined)	none (no result: AI-2 QS modul, eIF4H inh, PABP FP inh, PHOSPHO1 block)
Cc1c(C(=O)NCc2ccccc2C(F)(F)F)sc(=O)n1Cc1ccccc1C#N	none (no result: AI-2 QS modul, eIF4H inh, PABP FP inh, PHOSPHO1 block)
Cc1ccc(NC(=O)CNCc2cccs2)cc1Br	AI-2 QS modul -76
CC(=O)NC(C)(c1ccccc1)c1nc(-c2ccc(N(C)C)cc2)cs1 (centres undefined)	none (no result: AI-2 QS modul, eIF4H inh, PABP FP inh, PHOSPHO1 block)
Fc1ccc(-c2n[nH]c(=S)n2CC2CCCO2)cc1 (centres undefined)	PHOSPHO1 block 88
COc1ccc(C(=O)NC2CCCc3c2cnn3-c2cccc(C)c2C)o1 (centres undefined)	PHOSPHO1 block 64 (no result: eIF4H inh, PABP FP inh)
COc1cccc(NC(=O)C2(C)CCN2C(=O)CC2CC2)c1 (centres undefined)	none (no result: AI-2 QS modul, eIF4H inh, PABP FP inh, PHOSPHO1 block)
COc1ccc2c(c1)c(C(C)=O)c(C)n2C	none
CN(C1CCCCC1)S(=O)(=O)c1ccc(=S)[nH]c1	MLLE-PAM2 inh 58 (no result: AI-2 QS modul, eIF4H inh, PABP FP inh, PHOSPHO1 block)
C(=C\c1ccccc1)/CSc1ccccn1	eIF4H inh active, PABP FP inh active
O=S1(=O)CC(N2CC=CC2)CN1Cc1cn(Cc2ccccc2)nn1 (centres undefined)	none (no result: AI-2 QS modul, eIF4H inh, MLLE-PAM2 inh, PABP FP inh, PHOSPHO1 block)
Cc1nc2[nH]c(=S)[nH]c2cc1Br	PHOSPHO1 block 101
